{"source": "ChEMBL document CHEMBL1961873", "about": "“Compounds: GSK PKIS; Assays: Nanosyn kinase panel” (2012);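 also: each value is a mean inhibition figure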"}
{"target": "Death-associated protein kinase 1 (Homo sapiens) (UniProt P53355)", "sequence (P53355 whole entry, looked up)": "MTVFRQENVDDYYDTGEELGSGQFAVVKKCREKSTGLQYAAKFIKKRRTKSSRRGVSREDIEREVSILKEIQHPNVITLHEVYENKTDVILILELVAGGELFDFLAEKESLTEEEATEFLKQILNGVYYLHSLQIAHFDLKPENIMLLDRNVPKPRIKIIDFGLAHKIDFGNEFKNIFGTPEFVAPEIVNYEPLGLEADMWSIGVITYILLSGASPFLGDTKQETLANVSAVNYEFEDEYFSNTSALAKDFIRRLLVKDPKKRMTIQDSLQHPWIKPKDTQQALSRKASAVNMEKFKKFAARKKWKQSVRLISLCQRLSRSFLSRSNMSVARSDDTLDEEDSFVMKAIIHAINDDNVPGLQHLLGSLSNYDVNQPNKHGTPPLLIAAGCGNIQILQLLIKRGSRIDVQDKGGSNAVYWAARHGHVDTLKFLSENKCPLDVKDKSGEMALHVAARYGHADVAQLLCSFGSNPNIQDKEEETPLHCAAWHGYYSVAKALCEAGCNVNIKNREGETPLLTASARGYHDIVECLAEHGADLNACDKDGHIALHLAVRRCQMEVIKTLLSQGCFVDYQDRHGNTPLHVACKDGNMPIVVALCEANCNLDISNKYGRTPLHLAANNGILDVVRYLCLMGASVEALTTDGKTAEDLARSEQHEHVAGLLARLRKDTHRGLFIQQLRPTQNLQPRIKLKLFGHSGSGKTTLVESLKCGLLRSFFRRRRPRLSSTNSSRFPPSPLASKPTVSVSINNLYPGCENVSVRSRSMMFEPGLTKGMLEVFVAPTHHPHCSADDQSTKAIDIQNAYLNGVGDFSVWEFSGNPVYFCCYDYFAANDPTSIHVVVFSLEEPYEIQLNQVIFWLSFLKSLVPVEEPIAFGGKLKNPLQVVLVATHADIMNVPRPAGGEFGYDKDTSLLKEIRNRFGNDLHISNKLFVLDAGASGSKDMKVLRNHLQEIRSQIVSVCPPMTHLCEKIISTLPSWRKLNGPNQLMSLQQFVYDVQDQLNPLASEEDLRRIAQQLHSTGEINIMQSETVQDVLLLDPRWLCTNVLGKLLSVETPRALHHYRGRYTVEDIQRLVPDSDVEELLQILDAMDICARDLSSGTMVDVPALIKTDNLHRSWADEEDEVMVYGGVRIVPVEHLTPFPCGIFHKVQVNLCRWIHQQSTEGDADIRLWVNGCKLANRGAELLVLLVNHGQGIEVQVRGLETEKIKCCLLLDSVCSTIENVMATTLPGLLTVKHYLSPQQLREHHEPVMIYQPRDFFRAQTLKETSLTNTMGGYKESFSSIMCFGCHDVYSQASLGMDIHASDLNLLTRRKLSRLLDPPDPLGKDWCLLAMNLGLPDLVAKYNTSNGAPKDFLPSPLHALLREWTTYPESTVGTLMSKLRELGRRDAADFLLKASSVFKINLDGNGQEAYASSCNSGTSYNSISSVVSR", "conditions": "at 1 µM", "units": {"inhibition": "%"}}
{"smiles": "O=C(Nc1n[nH]c2cc(-c3ccccc3)ccc12)C1CC1", "inhibition": 7.04}
{"smiles": "Cc1ccc(C(=O)NC2CCC2)cc1-c1ccc(C(=O)NCC2CC2)cc1", "inhibition": 4.36}
{"smiles": "O=C(Nc1n[nH]c2cc(-c3cc(F)ccc3F)ccc12)C1CC1", "inhibition": -0.43}
{"smiles": "CNC(=O)c1cncc(/C=C/c2c(C)cccc2C)c1", "inhibition": 0.45}
{"smiles": "O=C(Nc1n[nH]c2nc(-c3ccc(O)cc3)c(Br)cc12)C1CC1", "inhibition": 3.27}
{"smiles": "NS(=O)(=O)c1ccc(N/N=C2\\C(=O)Nc3ccc(-c4cnco4)cc32)cc1", "inhibition": -3.71}
{"smiles": "Fc1ccc(-c2ncn(CCCN3CCOCC3)c2-c2ccncc2)cc1", "inhibition": 2.3}
{"smiles": "C[C@@H](Oc1cc(-n2cnc3ccc(OCC4CCN(C)CC4)cc32)sc1C(N)=O)c1ccccc1Cl", "inhibition": 9.2}
{"smiles": "CCc1ccc(Oc2nccc(-c3c(-c4ccc(F)cc4)ncn3C3CCNCC3)n2)cc1", "inhibition": 4.64}
{"smiles": "COc1cccc(/C=N/Nc2ncnc3c2cnn3-c2cccc(OC)c2)c1", "inhibition": -2.35}
{"smiles": "COc1ccc2cc(-c3c(-c4ccncc4)nc(-c4ccc(S(C)(=O)=O)cc4C)n3C)ccc2c1", "inhibition": -3.68}
{"smiles": "CS(=O)(=O)CCNCc1ccc(-c2ccc3ncnc(Nc4ccc(OCc5ccccc5)c(Br)c4)c3c2)o1", "inhibition": 2.27}
{"smiles": "Fc1ccc(-c2ncn(C3CCNCC3)c2-c2ccnc(Oc3ccc(Oc4ccccc4)cc3)n2)cc1", "inhibition": 13.2}
{"smiles": "O=C1Nc2ccc(I)cc2C1=Cc1cc(Br)c(O)c(Br)c1", "inhibition": -4.68}
{"smiles": "COc1cc(Nc2ncc3c(C)nc(-c4cccc(Oc5ccccc5)c4)n3n2)cc(OC)c1OC", "inhibition": 11.9}
{"smiles": "CN1CCN(CCCNc2nc3ccc(Oc4ccc(NC(=O)Nc5cc(C(F)(F)F)ccc5F)cc4)cc3[nH]2)CC1", "inhibition": -0.71}
{"smiles": "COc1cc(Nc2ncc(-c3ccccc3)o2)cc(OC)c1OC", "inhibition": 1.28}
{"smiles": "COc1ccc(C2=C(N3CCc4ccccc43)C(=O)NC2=O)cc1", "inhibition": 4.07}
{"smiles": "Cc1ccc(C(=O)NC(C)C)cc1-c1ccc(C(=O)NCC2CC2)cc1", "inhibition": -2.3}
{"smiles": "NC(=O)c1cc(-c2ccc(F)cc2)cc(-c2ccncc2)c1N", "inhibition": 1.25}
{"smiles": "Clc1ccc(CNc2nccc(-c3cnn4ncccc34)n2)cc1", "inhibition": 11.8}
{"smiles": "O=C1Nc2ccccc2/C1=C/Nc1ccc(-n2cncn2)cc1", "inhibition": 7.29}
{"smiles": "Fc1ccc(-c2ncn(C3CCNCC3)c2-c2ccnc(Oc3ccc(F)c(F)c3)n2)cc1", "inhibition": 2.08}
{"smiles": "CN(c1ccc(NC(=O)Nc2c(Cl)cccc2Cl)cc1)c1ccnc(Nc2cccc(CS(C)(=O)=O)c2)n1", "inhibition": 4.43}
{"smiles": "NC(=O)Cc1ccccc1Oc1nccc(-c2c(-c3ccc(F)cc3)ncn2C2CCNCC2)n1", "inhibition": 4.92}
{"smiles": "CN(C)CCOc1ccc(-c2cc(-c3ccc4c(c3)CCC4=NO)c(-c3ccncc3)o2)cc1", "inhibition": -1.18}
{"smiles": "CN(C)c1ccc2c(c1)/C(=C/Nc1ccc(S(N)(=O)=O)cc1)C(=O)N2", "inhibition": 1.27}
{"smiles": "COc1cc(C)c(N(C)C(=O)CN(C)C)cc1Nc1nc(Nc2cccc(F)c2C(N)=O)c2cc[nH]c2n1", "inhibition": 1.79}
{"smiles": "O=C(NCC1CC1)c1ccc(-c2cccc(C(=O)NC3CC3)c2)cc1", "inhibition": 3.86}
{"smiles": "COc1cc(N2CCN(C(C)C)CC2)ccc1Nc1nc(Nc2ccc(F)cc2C(=O)NC[C@@H](O)CO)c2cc[nH]c2n1", "inhibition": 46.8}
{"smiles": "NC(=O)c1ccc(Oc2nccc(-c3c(-c4ccc(F)cc4)ncn3C3CCNCC3)n2)cc1", "inhibition": -3.98}
{"smiles": "COc1cc2ncn(-c3cc(OCCc4ccccc4)c(C(N)=O)s3)c2cc1OC", "inhibition": 1.51}
{"smiles": "CCc1cccc(CC)c1/C=C/c1cncc(C(=O)NC)c1", "inhibition": 4.2}
{"smiles": "COc1ccc2cc(-c3c(-c4ccncc4)nc(-c4ccc([S+](C)[O-])cc4C)n3C)ccc2c1", "note": "(centres undefined)", "inhibition": -9.4}
